Measurements published in paper PMC3218832.

What was measured:
Assay in all cases: protein binding microarray; high values mean tight binding
Conditions in all cases: dsDNA, one strand shown
[1] = target: RELARELA (p65 homodimer) (Homo sapiens, UniProt Q04206 1-307)
[2] = target: p50p50 homodimer (Homo sapiens, UniProt P19838 7-356)
[3] = target: T1, p52p52 homodimer (Homo sapiens, UniProt Q00653 4-332)
T1 sequence: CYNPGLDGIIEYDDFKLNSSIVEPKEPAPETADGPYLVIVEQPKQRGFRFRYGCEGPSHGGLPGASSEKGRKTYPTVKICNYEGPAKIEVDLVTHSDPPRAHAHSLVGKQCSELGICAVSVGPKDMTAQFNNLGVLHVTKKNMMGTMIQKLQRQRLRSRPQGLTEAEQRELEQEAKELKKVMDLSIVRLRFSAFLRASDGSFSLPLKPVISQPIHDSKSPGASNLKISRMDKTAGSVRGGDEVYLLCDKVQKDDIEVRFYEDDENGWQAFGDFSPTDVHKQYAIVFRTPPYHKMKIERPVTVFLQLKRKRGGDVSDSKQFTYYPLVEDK

[4] = target: RELA (p65) subunit of heterodimer;p50 subunit (Homo sapiens;Homo sapiens, UniProt Q04206;P19838 1-307;7-356)
[5] = target: RELA (p65) subunit of heterodimer;p52 subunit (Homo sapiens;Homo sapiens, UniProt Q04206;Q00653 1-307;4-332)
[6] = target: RELB subunit;p50 subunit (Homo sapiens;Homo sapiens, UniProt Q01201;P19838 120-401;7-356)
[7] = target: T2, RELB subunit;p52 subunit (Homo sapiens;Homo sapiens, UniProt Q01201;Q00653 120-401;4-332)
T2 sequence 1: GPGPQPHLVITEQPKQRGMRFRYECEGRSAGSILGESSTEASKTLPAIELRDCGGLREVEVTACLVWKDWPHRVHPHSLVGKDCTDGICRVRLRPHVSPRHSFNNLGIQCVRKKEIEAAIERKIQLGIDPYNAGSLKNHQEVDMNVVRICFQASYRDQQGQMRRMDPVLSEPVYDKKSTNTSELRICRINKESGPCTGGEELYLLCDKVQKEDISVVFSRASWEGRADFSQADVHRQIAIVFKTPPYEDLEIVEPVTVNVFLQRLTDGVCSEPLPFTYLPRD
T2 sequence 2: T1 sequence

[8] = target: C-Rel subunit;p50 subunit (Homo sapiens;Homo sapiens, UniProt Q04864;P19838 1-285;7-356)
[9] = target: T3, C-Rel subunit;p52 subunit (Homo sapiens;Homo sapiens, UniProt Q04864;Q00653 1-285;4-332)
T3 sequence 1: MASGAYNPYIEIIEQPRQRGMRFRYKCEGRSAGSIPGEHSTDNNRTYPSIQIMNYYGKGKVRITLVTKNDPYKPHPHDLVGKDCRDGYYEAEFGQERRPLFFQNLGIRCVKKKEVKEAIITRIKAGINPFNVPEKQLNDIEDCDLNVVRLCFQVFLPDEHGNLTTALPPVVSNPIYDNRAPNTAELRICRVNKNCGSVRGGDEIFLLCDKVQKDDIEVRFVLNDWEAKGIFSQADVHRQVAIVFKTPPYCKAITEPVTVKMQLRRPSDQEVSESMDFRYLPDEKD
T3 sequence 2: T1 sequence

p50p50 homodimer, sequence (P19838 7-356): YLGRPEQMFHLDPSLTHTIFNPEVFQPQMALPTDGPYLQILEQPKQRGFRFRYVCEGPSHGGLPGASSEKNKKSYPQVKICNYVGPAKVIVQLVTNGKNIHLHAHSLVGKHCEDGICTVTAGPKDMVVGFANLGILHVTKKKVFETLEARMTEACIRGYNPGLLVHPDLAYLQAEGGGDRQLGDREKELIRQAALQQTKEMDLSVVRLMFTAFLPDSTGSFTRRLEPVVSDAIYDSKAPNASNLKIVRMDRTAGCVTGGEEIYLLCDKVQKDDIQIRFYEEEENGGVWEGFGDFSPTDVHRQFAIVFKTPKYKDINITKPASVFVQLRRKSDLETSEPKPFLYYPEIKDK
RELA (p65) subunit of heterodimer;p50 subunit, sequence (Q04206 1-307, chain 1 of 2): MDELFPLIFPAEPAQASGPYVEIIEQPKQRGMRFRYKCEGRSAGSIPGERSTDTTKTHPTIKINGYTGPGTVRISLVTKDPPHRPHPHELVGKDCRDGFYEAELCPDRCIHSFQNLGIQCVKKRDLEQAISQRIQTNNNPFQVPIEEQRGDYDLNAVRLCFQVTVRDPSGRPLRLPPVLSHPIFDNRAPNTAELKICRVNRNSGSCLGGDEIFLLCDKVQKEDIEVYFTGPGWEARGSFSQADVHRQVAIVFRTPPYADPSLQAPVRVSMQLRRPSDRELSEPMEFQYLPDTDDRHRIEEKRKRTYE
RELA (p65) subunit of heterodimer;p50 subunit, sequence (P19838 7-356, chain 2 of 2): as the sequence (P19838 7-356) above
RELARELA (p65 homodimer), sequence (Q04206 1-307): as the sequence (Q04206 1-307, chain 1 of 2) above

Sequence	binding signal [1] [z-score]	binding signal [2] [z-score]	binding signal [3] [z-score]	binding signal [4] [z-score]	binding signal [5] [z-score]	binding signal [6] [z-score]	binding signal [7] [z-score]	binding signal [8] [z-score]	binding signal [9] [z-score]
GAGGTCCCCCT	0.588	1.14	0.954	1.63	1.22	1.56	1.97	1.28	1.05
AAGAAATTCCC	2.91	1.19	1.64	1.53	1.32	1.27	1.39	1.36	1.67
GAGAGTTCCCC	1.61	1.06	1.71	1.77	1.55	1.7	1.62	1.21	1.67
GAGTTCTTCCT	-0.0672	-1.52	-0.678	-0.535	-0.734	-0.845	-0.72	-0.764	-0.548
AAAGTTCTCCT	0.015	-1.02	-0.659	-0.601	-0.834	-0.944	-0.822	-0.841	-0.771
CAAAGGCCCCC	-1.53	0.336	0.0392	0.041	0.0834	0.123	0.14	-0.0908	0.0137
AGGTGGTCCCT	-0.0291	0.913	0.63	0.18	0.558	0.666	0.659	0.227	0.391
AAGATCGTCCC	0.328	0.168	0.307	-0.197	-0.135	0.309	0.078	0.266	-0.166
AGAGTCATCCT	-0.641	-2.61	-0.647	-1.23	-0.868	-1.06	-0.873	-1.63	-1.09
GAATAGACCCT	-0.683	-0.579	-0.346	-0.545	-0.606	-0.679	-0.749	-1.19	-0.574
AAGGAACCCCT	-0.469	0.961	0.532	0.281	0.861	0.479	0.874	0.215	0.603
GGATATGCCCT	0.304	-1.18	-0.574	-0.276	-0.49	-0.93	-0.689	-0.384	-0.294
GAGAGCGCCCT	-0.857	-1.91	-0.661	-0.903	-1.01	-1	-0.95	-1.31	-0.822
GAGATCCTCCC	-0.414	-0.604	-0.376	-0.425	-0.539	-0.422	-0.686	-0.717	-0.442
AGAAAACTCCC	1.36	1.03	0.9	1.14	0.979	1.35	0.74	0.654	0.947
GAGGGCTCCCC	-0.357	0.0285	-0.0309	0.109	-0.108	0.159	-0.218	0.253	0.154
GAGTTTCTCCT	-0.323	-1.49	-0.546	-0.596	-0.78	-0.911	-0.855	-0.907	-0.692
CAGTTTATCCC	0.419	-0.117	0.0692	-0.133	-0.195	-0.213	-0.287	0.0891	-0.0511
CGGGAGCTCCC	0.73	0.136	0.135	0.408	0.0305	0.0766	-0.106	-0.102	0.192
GGAGACGCCCT	-0.954	-1.6	-0.72	-0.832	-0.77	-1.05	-0.933	-1.16	-0.641
AAGTGGGTCCC	-0.651	-0.324	-0.0356	-0.468	-0.433	-0.00499	-0.124	-0.493	-0.609
AAGAGGCTCCC	-0.428	-1.01	-0.505	-0.958	-0.845	-0.665	-0.714	-1.12	-0.72
GAGTTATCCCT	-0.151	0.156	0.345	-0.075	0.135	0.201	0.304	-0.0693	-0.00956
CAAGGTTCCCC	0.544	1.15	1.29	1.68	1.31	1.5	1.58	1.36	1.06
GAGAGGACCCC	-0.845	-0.858	-0.455	-0.636	-0.537	-0.461	-0.392	-0.607	-0.571
GAGGGAGCCCT	-0.902	-0.904	-0.464	-0.859	-0.736	-0.793	-0.682	-1.28	-0.682
AGGATGTTCCC	0.975	-0.225	-0.143	0.237	0.0834	-0.426	-0.342	0.00777	-0.0123
CGATGGATCCT	-0.596	-1.5	-0.616	-1.04	-1	-1.33	-1.12	-1.59	-1.01
GAATACTCCCC	0.403	0.933	0.502	0.707	0.752	0.8	0.628	0.806	0.479
GGATAGACCCC	-0.296	-0.324	-0.227	-0.111	-0.128	-0.398	0.071	-0.41	-0.251
